Among all 52,000 compounds or so, about 4,300 (8.3%) were called active. The sample holds actives, similar compounds and a random draw of the others, so the mix is not that of the screen. Cut-off read from the data, not from the text of the source: active = survival mostly below about 52% (no sharp cut-off); inactive = mostly above about 56%.
What follows are compounds tested on DeltatarO mutant (assay: S. aureus survival, RN4220 and DeltatarO strains – OD600, teichoic acid synthesis inhibitors, primary screen (AID 463173)). Conditions: S. aureus RN4220 wild type/DeltatarO growth, OD600, 18 h, stronger effect = lower value, screened at 18.75 µg/mL (by protocol).
For `Cc1ccc(Oc2coc3cc(OCC(=O)NC4CCCCC4)ccc3c2=O)cc1`, the survival was 55% (inactive).
For `Cc1cc(C)c(/C=C/c2onc(C)c2S(=O)(=O)N2CCC(C(=O)NCc3ccco3)CC2)c(C)c1`, the survival was 90% (inactive).
`COC(=O)c1c(NC(=O)c2cc3ccccc3c(=O)o2)sc2c1CCCC2` was tested, and the survival was 89% (inactive).
`Cc1ccc(OCC(=O)Nc2nnc(S(=O)(=O)N3CCc4ccccc43)s2)cc1` was tested, and the survival was 13% (active).
In the case of `CCOC(=O)CSc1nc2sc3c(c2c(=O)n1Cc1ccccc1)CC(C(C)C)OC3` (stereo not given), the survival was 74% (inactive).
`COc1ccc(CCNC(=O)CCS(=O)(=O)c2cc3c(cc2Cl)NC(=O)CO3)cc1OC` was tested, and the survival was 90% (inactive).
With `O=C1c2[nH]nc(-c3ccc(F)cc3)c2C(c2ccccc2F)N1c1ccccc1` (stereo not given) the survival was 10% (active).
For `CCOC(=O)c1c(NC(=O)CSc2cn(CCNC(=O)c3ccc(OCC)cc3)c3ccccc23)sc2c1CCCC2`, the survival was 93% (inactive).
In the case of `Cc1ccc(CNC(=O)C(=O)NCC(c2ccc3c(c2)OCO3)N2CCOCC2)cc1` (stereo not given), the survival was 64% (inactive).
`O=c1cc(-c2ccccc2)nc(SCc2nc(-c3ccc(Cl)cc3)no2)[nH]1` was tested, and the survival was 69% (inactive).
`Cc1ccc(S(=O)(=O)c2cn(Cc3ccccc3)c3cc(N4CCCC4)c(F)cc3c2=O)cc1` was tested, and the survival was 71% (inactive).
In the case of `Cc1ccc(NC(=O)N2CCC(CN3CCCC3)CC2)c(C)c1`, the survival was 80% (inactive).
In the case of `Cc1cccc(NC(=O)c2sc3ncnc(N(C)C4CCCCC4)c3c2C)c1C`, the survival was 118% (inactive).
With `COc1ccc(OC)c(CNC(=O)C2CCN(S(=O)(=O)c3cn(C)cn3)CC2)c1` the survival was 83% (inactive).
`CC(=O)c1ccc(NC(=O)c2cc(-c3ccc4c(c3)OCO4)on2)cc1` was tested, and the survival was 67% (inactive).
For `COc1ccc(NC(=O)C2CCN(C3=NS(=O)(=O)C(c4ccc(C)c(C)c4)=C3C)CC2)c(OC)c1`, the survival was 91% (inactive).
For `Cc1csc2nc(COC(=O)c3ccccc3NC(=O)c3cccc(Br)c3)cc(=O)n12`, the survival was 87% (inactive).
For `CC1CCN(S(=O)(=O)c2cn(CC(=O)Nc3ccc(F)c(Cl)c3)c(=O)c3ccccc23)CC1`, the survival was 73% (inactive).
`CC(C)C(=O)Nc1cccc(C(=O)Nc2nnc(C(F)(F)F)s2)c1` was tested, and the survival was 58% (inactive).
In the case of `COc1ccccc1N1CCN(S(=O)(=O)c2c(C)sc3ncn(CC(=O)N(C)c4ccc(C(C)C)cc4)c(=O)c23)CC1`, the survival was 67% (inactive).
For `Cc1cc2nc(-c3ccc(OCc4ccccc4)cc3)cc(C(F)(F)F)n2n1`, the survival was 79% (inactive).
In the case of `Cc1nc2c3ccccc3nc(NNC(=O)CCC(=O)N3CCN(c4cc(Cl)ccc4C)CC3)n2n1`, the survival was 55% (active).
With `Cc1ccc(CSC2=Nc3ccccc3C3=NC(CCC(=O)NCc4cccs4)C(=O)N23)c(C)c1` (stereo not given) the survival was 76% (inactive).
In the case of `Cc1cccc(CNC(=O)c2sc3ncnc(N(C)C4CCCCC4)c3c2C)c1`, the survival was 46% (active).
In the case of `CC1CCc2nc3ncn(Cc4cccc(F)c4)c(=O)c3cc2C1` (stereo not given), the survival was 102% (inactive).
With `Cc1cc(NC(=O)COc2ccccc2)cc(-c2nc3ccccc3o2)c1O` the survival was 94% (inactive).
With `Cc1ccc(C(=O)N2c3ccc(C)cc3C(C)(c3ccccc3)CC2(C)C)cc1` (stereo not given) the survival was 4% (active).
In the case of `CCCOc1ccc(-c2nonc2NC(=O)c2cc(OC)c(OC)c(OC)c2)cc1OCCC`, the survival was 84% (inactive).
In the case of `COc1ccc(S(=O)(=O)Nc2cc(-c3cn4cccc(C)c4n3)ccc2C)cc1C`, the survival was 53% (active).
In the case of `Cc1ccc(C2=NN(CC(=O)NCCc3ccc(Cl)cc3)C(=O)CC2)cc1`, the survival was 117% (inactive).
For `CCN1C(=O)C(O)(C(C)C(=O)c2ccccc2)c2ccccc21` (stereo not given), the survival was 57% (inactive).
`Cc1ccc(CCNc2nc3c(S(=O)(=O)c4ccc(C)cc4)nnn3c3ccsc23)cc1` was tested, and the survival was 108% (inactive).
In the case of `Cc1ccc(NC(=O)CCC(=O)N2Cc3ccccc3Oc3ncccc32)c(C)c1`, the survival was 99% (inactive).
In the case of `CCN(CC)c1ccc(NC(=O)C(NS(=O)(=O)c2cccs2)C(C)C)c(C)c1` (stereo not given), the survival was 141% (inactive).
In the case of `COc1ccc(NS(=O)(=O)c2nnc(NC(=O)c3ccccc3F)s2)cc1`, the survival was 72% (inactive).
For `COc1cc(NC(=O)c2noc3c2CCc2ccccc2-3)cc(OC)c1OC`, the survival was 88% (inactive).
For `CN(Cc1ccccc1)c1ncnc2c1nnn2C`, the survival was 72% (inactive).
`COc1ccc(Cn2c(=O)c3oc4ccccc4c3n(Cc3ccccc3)c2=O)cc1` was tested, and the survival was 82% (inactive).
For `COc1ccc(CNC(=O)c2cc3cc(C)ccc3n2C)cc1`, the survival was 74% (inactive).
`CCOC(=O)c1ccc(NC(=O)C(CC)Sc2nc3ncccc3o2)cc1` (stereo not given) was tested, and the survival was 81% (inactive).
In the case of `COc1ccccc1CNS(=O)(=O)c1ccc2c(c1)NC(=O)CC(=O)N2`, the survival was 89% (inactive).
`CCCCN(C)CC(O)Cn1cc(/C=C/C(=O)c2ccc(OC)c(OC)c2)c2ccccc21` (stereo not given) was tested, and the survival was 67% (inactive).
For `Cc1ccc(NC(=O)c2cnc(SCC(=O)Nc3cc(C)on3)n(C)c2=O)cc1`, the survival was 88% (inactive).
For `CCS(=O)(=O)N1CCc2cc(C(=O)Nc3cc([N+](=O)[O-])ccc3C)ccc21`, the survival was 40% (active).
In the case of `Cc1ccc(N2CCN(S(=O)(=O)c3nnc(NC(=O)c4ccccc4)s3)CC2)cc1`, the survival was 57% (inactive).
In the case of `COc1ccc(OC(=O)c2cc(-c3ccc4c(c3)OCCO4)on2)cc1`, the survival was 101% (inactive).
With `COc1ccc(NC(=O)CSc2nccn2Cc2ccco2)cc1OC` the survival was 73% (inactive).
In the case of `Cc1ccc(NC(=O)CN2CCCN(Cc3ccccc3Cl)S2(=O)=O)c(C)c1`, the survival was 17% (active).
`CCCCC(=O)Nc1cc(-c2nc3cccnc3s2)ccc1C` was tested, and the survival was 35% (active).
`CCOC(=O)c1ccccc1NC(=O)Cn1nnc2sc3c(c2c1=O)CCCC3` was tested, and the survival was 63% (inactive).
`Cc1ccc(Oc2nc3c(c(=O)n(Cc4ccccc4Cl)c(=O)n3C)n2C)cc1C` was tested, and the survival was 61% (inactive).
In the case of `CCOc1ccc(C(=O)NCCc2sc(-c3ccc(OC)c(OC)c3)nc2C)cc1`, the survival was 109% (inactive).
`CNS(=O)(=O)c1cn(CC(=O)N2CCN(c3ccc(OC)cc3)CC2)cc1S(=O)(=O)NC` was tested, and the survival was 69% (inactive).
`CC(=O)c1cccc(NC(=O)C(Cc2ccccc2)NS(=O)(=O)c2ccc(Br)s2)c1` (stereo not given) was tested, and the survival was 116% (inactive).
`CCOc1ccccc1NC(=O)c1c(NC(=O)c2ccccc2)sc2c1CCCC2` was tested, and the survival was 58% (inactive).
With `O=C(O)CCc1nnc2cnc3ccccc3n12` the survival was 171% (inactive).
With `CC(=O)N1CCc2cc(Br)cc(S(=O)(=O)CCC(=O)N3CCN(c4cccc(C)c4C)CC3)c21` the survival was 45% (active).
For `O=C(Nc1ccccc1F)c1ccc2c(Cl)c3c(nc2c1)CCC3`, the survival was 21% (active).
With `Cc1cc(C)c(C(=O)Nc2ccccc2)c(SCC(=O)Nc2ccc(Br)cc2C)n1` the survival was 38% (active).
`CCOC(=O)c1c(C)oc2ccc(N(C(C)=O)S(=O)(=O)c3c(C)cc(C)cc3C)cc12` was tested, and the survival was 168% (inactive).
In the case of `COc1cccc(Cn2nnc3c(=O)[nH]c(C4CCCN(C(=O)c5ccc(C)cc5)C4)nc32)c1` (stereo not given), the survival was 90% (inactive).
For `CNC(=S)NC1CC2CCCC(C1)N2Cc1ccco1` (stereo not given), the survival was 80% (inactive).
In the case of `CC(C)c1cccc(C(C)C)c1NC1=NS(=O)(=O)c2ccccc21`, the survival was 76% (inactive).
`Clc1ccccc1CSc1nnc(C2CCNCC2)o1` was tested, and the survival was 89% (inactive).
With `CCOC(=O)c1cccc(Nc2cc(-c3ccccc3)ncn2)c1` the survival was 15% (active).
With `Cc1c2cnn(CC(=O)N3CCN(c4ccccc4)CC3)c(=O)c2c(C)n1Cc1ccc(F)cc1` the survival was 67% (inactive).
In the case of `CCOC(=O)Cn1nc(-c2ccccc2)c2cnc3ccc(OCC)cc3c21`, the survival was 109% (inactive).
`CCOc1ccc(C(=O)Nc2cc(-c3nc4cc(OC)ccc4o3)ccc2C)cc1[N+](=O)[O-]` was tested, and the survival was 62% (inactive).
`Cc1cc(C)cc(-n2ccnc2SCC(=O)Nc2nc3ccccc3s2)c1` was tested, and the survival was 71% (inactive).
For `Cc1cc(F)ccc1S(=O)(=O)Nc1ccc(O)c(Sc2ncn[nH]2)c1`, the survival was 111% (inactive).
For `Cc1cccc(CNC(=O)c2ccc(C)c(-n3c(C)nc4cccnc43)c2)c1`, the survival was 67% (inactive).
For `CCOC(=O)c1c(NC(=O)c2ccc(OC)cc2)sc2c1CCCCC2`, the survival was 2% (active).
For `Cc1ccc(-n2c(=O)c3c4c(sc3n(CC(=O)Nc3cccc(Cl)c3)c2=O)CCCCC4)cc1C`, the survival was 105% (active).
`C=CCn1c(C)c(C=C(C#N)C#N)c2ccccc21` was tested, and the survival was 99% (inactive).
`CCOc1ccc(CNCc2c(C(=O)O)n(Cc3ccc(OC)cc3)c3ccccc23)cc1` was tested, and the survival was 82% (inactive).
In the case of `CCc1ccccc1NC(=O)N1CC(CC)Oc2ccc(Cl)cc21` (stereo not given), the survival was 44% (inactive).
With `Oc1cc2ccsc2c2ccccc12` the survival was 9% (active).
`COC(=O)c1cc2oc(C)cc2n1Cc1ccccc1Cl` was tested, and the survival was -8% (active).
`COc1ccc(CCNC(=O)C(=O)NCC(c2ccco2)S(=O)(=O)c2ccccc2)cc1OC` (stereo not given) was tested, and the survival was 54% (inactive).
For `CCN(CC)C(=O)c1sc2c(c1C)c(=O)n(-c1ccc(Cl)c(Cl)c1)c(=O)n2Cc1ccccc1C#N`, the survival was 83% (inactive).
`Cc1ccc2oc(-c3ccc(C)c(NC(=O)/C=C/c4ccco4)c3)nc2c1` was tested, and the survival was 58% (inactive).
In the case of `Cc1ccc(-n2c(=O)c3c4c(sc3n(Cc3cc(=O)n5cc(Cl)ccc5n3)c2=O)CCC4)cc1C`, the survival was 169% (inactive).
For `Cc1cc(=O)[nH]c(SCC(=O)OCc2ccccc2)c1C#N`, the survival was 102% (inactive).
With `CCCNC(=O)CCn1nc(-c2ccccc2)c2ccccc2c1=O` the survival was 70% (inactive).
For `CC(=O)N1c2c(cc(Br)cc2S(=O)(=O)NCc2ccccc2Cl)CC1C` (stereo not given), the survival was 46% (active).
For `COCCNC(=O)N1c2ccccc2Sc2ccccc21`, the survival was 83% (inactive).
For `Cc1ccc2ncc3c(-c4ccc(F)cc4)nn(CC(=O)Nc4ccccc4C)c3c2c1`, the survival was 101% (inactive).
With `CC1(N2CCOCC2)CC(=O)N(c2ccccc2)O1` (stereo not given) the survival was 62% (active).
For `CCOc1ccc(C(c2c(O)cc(C)n(CCOC)c2=O)N2CCC(C)CC2)cc1` (stereo not given), the survival was 73% (inactive).
For `COc1ccc(NC(=O)Cn2c(=O)n(-c3ccc(C)c(C)c3)c(=O)c3c(C)c(C)sc32)cc1`, the survival was 139% (inactive).
`CCN1CCOC(=O)C1CC(=O)Nc1ccc(Br)cc1` (stereo not given) was tested, and the survival was 44% (active).
`CC1(C)OC2C(CO)OC(n3ncc(=O)[nH]c3=O)C2O1` (stereo not given) was tested, and the survival was 86% (inactive).
For `COc1ccc(-c2nnn3c2nc(NCc2ccccc2)c2ccccc23)cc1`, the survival was 89% (inactive).
`COc1ccccc1CCNC(=O)Cc1c(C)c2cc3c(C(C)(C)C)coc3c(C)c2oc1=O` was tested, and the survival was 101% (inactive).
In the case of `COCCCNC(=O)c1ccc(-n2c(-c3ccccc3)cc3c2CCCC3)cc1`, the survival was 70% (inactive).
